From the supplement of paper PMC13380429
Unmarked numbers belong to inactive results.

What follows are compounds tested on Vero E6 infected with SARS-CoV-2 (assay: SARS-CoV-2 infection rate relative to infected DMSO; higher = more infection, active = 60 or less). Settings: 24 h.
For `COc1cc2c(NC3CCN(C(C)C)CC3)nc(N3CCC(F)(F)CC3)nc2cc1OCCCN1CCCC1` (10 µM), the SARS-CoV-2 infection rate was 25.5% (active). `CC(C)Cc1ccc([C@@H](C)C(=O)NCCO)cc1` (racemic) [mabuprofen] (10 µM) was tested, and the SARS-CoV-2 infection rate was 109%. `O=C(O[C@H]1CN2CCC1CC2)N(Cc1cc(F)c(F)c(F)c1)c1cccc(F)c1` [tarafenacin] (10 µM) was tested, and the SARS-CoV-2 infection rate was 74%. Work on `Cc1ccc(C(=O)Nc2cccc(C(F)(F)F)c2)cc1Nc1nc(-c2cccnc2)nc2c1cnn2C` (10 µM) yielded an SARS-CoV-2 infection rate of 74%. `NC(=O)N/N=C/c1ccc([N+](=O)[O-])o1` [nitrofurazone] (10 µM) gave an SARS-CoV-2 infection rate of 105%. In the case of `Oc1cc(CNC(=S)/C=C/c2cc(O)c(O)c(Br)c2)cc(O)c1O` (0.833333 µM), the SARS-CoV-2 infection rate is reported as 104%. In the case of `CN(CCc1ccc(Cl)c(Cl)c1)CCN1CCCC1` (10 µM), the SARS-CoV-2 infection rate is reported as 74.5%. `CC[C@H]1[C@@H](O)[C@@H]2[C@H](CC[C@]3(C)[C@@H]([C@H](C)CCOS(=O)(=O)O)CC[C@@H]23)[C@@]2(C)CC[C@@H](O)C[C@@H]12` (10 µM) gave an SARS-CoV-2 infection rate of 106%. `CC(C)Oc1ccc(-c2nn([C@@H](C)c3oc4ccc(F)cc4c(=O)c3-c3cccc(F)c3)c3ncnc(N)c23)cc1F` (10 µM) showed an SARS-CoV-2 infection rate of 106%. `O=C1OC2(c3ccc(O)cc3Oc3cc(O)ccc32)c2ccccc21` [fluorescein] (10 µM) showed an SARS-CoV-2 infection rate of 110%. For `CCC(=O)NO` (10 µM), the SARS-CoV-2 infection rate was 112%. `CC(C)C(=O)Nc1ncc(-c2cc(C(F)F)nn2-c2c(Cl)cccc2Cl)s1` (10 µM) gave an SARS-CoV-2 infection rate of 108%. With `C[C@@]12C[C@@]3(O)O[C@@H](O1)[C@]1(COC(=O)c4ccccc4)[C@H]3C[C@@]12O[C@@H]1O[C@H](CO)[C@@H](O)[C@H](O)[C@H]1O` [paeoniflorin] (10 µM) the SARS-CoV-2 infection rate was 92.5%. `CC(C)(Oc1ccc(Cl)cc1)C(=O)O` [clofibric-acid] (10 µM) showed an SARS-CoV-2 infection rate of 98.5%. In the case of `CN(C)c1ccc(/C=C2\C(=O)Nc3ccccc32)cc1` (10 µM), the SARS-CoV-2 infection rate is reported as 101%. `Cn1c(=O)c2c(ncn2CC2OCCO2)n(C)c1=O` [doxofylline] (10 µM) was tested, and the SARS-CoV-2 infection rate was 106%. Compound `CCNC(=O)[C@H]1O[C@@H](n2cnc3c(N)ncnc32)[C@H](O)[C@@H]1O` (10 µM) has an SARS-CoV-2 infection rate of 92%. `O=C(O)c1ccc(N2C(=O)/C(=C/c3ccc(-c4ccc([N+](=O)[O-])cc4)o3)C=C2c2ccccc2)cc1` (10 µM) gave an SARS-CoV-2 infection rate of 93%. `COC(=O)[C@@H]1C[C@H](OC(C)=O)C(=O)[C@H]2[C@@]1(C)CC[C@H]1C(=O)O[C@H](c3ccoc3)C[C@]21C` [salvinorin-A] (10 µM) showed an SARS-CoV-2 infection rate of 100%. In the case of `C[C@@H]1C[C@H]2[C@@H]3CCC4=CC(=O)C=C[C@]4(C)[C@@]3(Cl)[C@@H](O)C[C@]2(C)[C@@]1(OC(=O)c1ccco1)C(=O)CCl` (10 µM), the SARS-CoV-2 infection rate is reported as 78%. Work on `CCN(CC)Cc1ccc(C(=O)N(CCc2ccccc2OC)[C@@H]2CCNC2)cc1` (10 µM) yielded an SARS-CoV-2 infection rate of 98.5%. `CC(C)(C)[C@]1(O)CC2OC(=O)CC23C(=O)OC2OC(=O)[C@H](O)C231` (stereo not given in full) [bilobalide] (10 µM) gave an SARS-CoV-2 infection rate of 110%. Work on `CCCCCCCCCCCCCCCCCCCCCCCCC(=O)O` [pentacosanoic-acid] (10 µM) yielded an SARS-CoV-2 infection rate of 96%. For `CCn1c(=O)c(-c2ccc(Cl)cc2Cl)cc2cnc(Nc3ccc(N4CCNCC4)c(F)c3)nc21` (0.833333 µM), the SARS-CoV-2 infection rate was 106%. In the case of `O[C@@H](CN1CCC(Cc2ccc(F)cc2)CC1)c1ccc(Cl)cc1` (racemic) [eliprodil] (10 µM), the SARS-CoV-2 infection rate is reported as 87%. For `CC[C@@H]([C@H](C)O)n1ncn(-c2ccc(N3CCN(c4ccc(OC[C@@H]5CO[C@@](Cn6cncn6)(c6ccc(F)cc6F)C5)cc4)CC3)cc2)c1=O` [posaconazole] (0.833333 µM), the SARS-CoV-2 infection rate was 102%. `S=C(NCCc1ccccn1)Nc1ccc(Br)cn1` [trovirdine] (10 µM) gave an SARS-CoV-2 infection rate of 110%. For `CCCc1ccc(C(=O)O)cc1` [4-propylbenzoic-acid] (10 µM), the SARS-CoV-2 infection rate was 95%. Compound `O=[N+]([O-])c1nccn1CC(O)CN1CCCCC1` (stereo not given) [pimonidazole] (10 µM) has an SARS-CoV-2 infection rate of 108%. With `CCc1nc(C(N)=O)c(Nc2ccc(N3CCC(N4CCN(C)CC4)CC3)c(OC)c2)nc1NC1CCOCC1` [gilteritinib] (0.833333 µM) the SARS-CoV-2 infection rate was 91.5%.
